Test results as given in the supplement of paper PMC10849652.
Of roughly 7,900 targets only a part is listed; those with a hit were picked by preference. About 0.6% of all pairs of compound and target were hits.

How the values were obtained:
Assay in all cases: log2 fold change, soluble protein after heating vs DMSO (PISA); higher = thermal stabilisation; K562 cells, 10 uM, 30 min; active = over 0.2 and 3.5 SD of the protein, either way, in both replicates (recomputed)
[1] = compound: C1COCCN1CCN2C3=CC=CC=C3N=C2NC(=O)C4=CC(=CC=C4)[N+](=O)[O-] [IRAK-1-4 Inhibitor I]
Method in brief: (§1)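 K562 cells at 2×10^6 cells/mL were given 10 μM compound for 30 min. Aliquots then went through 3 min of heating across 48°C-58°C, were pooled, and were extracted in PBS with 0.5% NP-40 at 4°C, and the supernatant after 21,000xg for 90 min was quantified by TMTpro 16plex LC-MS/MS with channel sums equalised. Thermal stability relative to control samples, from duplicates, is given as log2 fold change.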

[2] = compound: C=CC(=O)N1CCC[C@@H](n2nc(-c3ccc(Oc4ccccc4)cc3)c3c(N)ncnc32)C1 [ibrutinib]
Method in brief: as §1

[3] = compound: CC(=O)c1cnc2ccc(-c3cc(Cl)c(O)c(Cl)c3)nc2c1N[C@H]1CC[C@H](CN(C)C)CC1
Method in brief: as §1

[4] = compound: CC(C)(C)Cn1c(N)nc2ccc(-c3[nH]c(C(C)(C)C)nc3-c3ccc(F)cc3)nc21 [ralimetinib]
Method in brief: as §1

[5] = compound: CC(C)(O)CC(=O)NCCn1ccc2ncnc(Nc3ccc(Oc4cccc(C(F)(F)F)c4)c(Cl)c3)c21
Method in brief: as §1

[6] = compound: CC(C)C1=C2N=C(C=C(N2N=C1)NCC3=CC=CC=C3)NCCCCCCN
Method in brief: as §1

[7] = compound: CC(C)C[C@@H](C=O)NC(=O)[C@H](CC(C)C)NC(=O)[C@H](CC(C)C)NC(=O)OCc1ccccc1
Method in brief: as §1

[8] = compound: CC(C)N(C[C@H]1O[C@@H](n2cnc3c(N)ncnc32)[C@H](O)[C@@H]1O)[C@H]1C[C@@H](CCc2nc3cc(C(C)(C)C)ccc3[nH]2)C1 [pinometostat]
Method in brief: as §1

[9] = compound: CC1=C(C(CC(=O)N1)C2=CC=C(C=C2)C(F)(F)F)C(=O)NC3=C(C=C4C(=C3)C=NN4)F
Method in brief: as §1

[10] = compound: CC1=C(C2=C(C=C1)C(=O)C3=CC=CC=C3N2CCCN)C
Method in brief: as §1

[11] = compound: CC1=C(C=C(C=C1)NC(=O)C2=CC(=CC=C2)C(C)(C)C#N)NC3=CC4=C(C=C3)N=CN(C4=O)C
Method in brief: as §1

[12] = compound: CC1=C(C=C(C=C1)NC(=O)C2=CC(=CC=C2)N(C)C)NC(=O)C3=CC=C(C=C3)O
Method in brief: as §1

[13] = compound: CC1=CC=C(C=C1)SC2=C3C=C(SC3=CN=C2)C(=O)N
Method in brief: as §1

[14] = compound: CC1=NC(=CC=C1)C2=C(N=C(N2)C(C)(C)C)C3=CC4=NC=CN=C4C=C3
Method in brief: as §1

[15] = compound: CCCCN(Cc1ccc(C(=O)NO)cc1)C(=O)Nc1ccccc1 [Nexturastat A]
Method in brief: as §1

[16] = compound: CCCS(=O)(=O)Nc1ccc(F)c(C(=O)c2c[nH]c3ncc(-c4ccc(Cl)cc4)cc23)c1F [vemurafenib]
Method in brief: as §1

[17] = compound: CCCS(=O)(=O)Nc1ccc(F)c(C(=O)c2c[nH]c3ncc(Cl)cc23)c1F
Method in brief: as §1

[18] = compound: CCCc1cc(C)[nH]c(=O)c1CNC(=O)c1cc(-c2ccnc(N3CCN(C)CC3)c2)cc2c1cnn2C(C)C
Method in brief: as §1

[19] = compound: CCN(CC)Cc1ccc2cc(COC(=O)Nc3ccc(C(=O)NO)cc3)ccc2c1 [givinostat]
Method in brief: as §1

[20] = compound: CCN(CCCOc1ccc2c(Nc3cc(CC(=O)Nc4cccc(F)c4)[nH]n3)ncnc2c1)CCOP(=O)(O)O [barasertib]
Method in brief: as §1

Measured: log2 fold change

METAP1D (UniProt Q6UB28)
Sequence of UniProt Q6UB28 (Q6UB28 whole entry, looked up): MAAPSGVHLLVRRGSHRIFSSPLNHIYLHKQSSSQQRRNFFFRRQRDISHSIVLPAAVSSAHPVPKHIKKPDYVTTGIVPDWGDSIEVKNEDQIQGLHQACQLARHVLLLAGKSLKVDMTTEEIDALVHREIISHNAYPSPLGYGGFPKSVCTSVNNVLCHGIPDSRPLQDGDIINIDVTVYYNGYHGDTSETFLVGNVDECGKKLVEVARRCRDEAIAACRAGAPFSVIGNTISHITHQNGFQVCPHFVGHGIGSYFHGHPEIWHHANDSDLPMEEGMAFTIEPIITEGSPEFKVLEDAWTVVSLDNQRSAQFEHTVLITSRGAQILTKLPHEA
inactive: [1] -0.122 | [2] 0.017 | [3] 0.084 | [4] 0.01 | [5] -0.032 | [6] 0.094 | [7] 0.044 | [8] -0.003 | [9] 0.073 | [10] -0.024 | [11] -0.022 | [12] 0.009 | [13] 0.047 | [14] -0.09 | [15] -0.087 | [16] -0.032 | [17] -0.053 | [18] 0.056 | [19] -0.054 | [20] -0.074

MIA2 (UniProt Q96PC5)
Sequence of UniProt Q96PC5 (Q96PC5 whole entry, looked up): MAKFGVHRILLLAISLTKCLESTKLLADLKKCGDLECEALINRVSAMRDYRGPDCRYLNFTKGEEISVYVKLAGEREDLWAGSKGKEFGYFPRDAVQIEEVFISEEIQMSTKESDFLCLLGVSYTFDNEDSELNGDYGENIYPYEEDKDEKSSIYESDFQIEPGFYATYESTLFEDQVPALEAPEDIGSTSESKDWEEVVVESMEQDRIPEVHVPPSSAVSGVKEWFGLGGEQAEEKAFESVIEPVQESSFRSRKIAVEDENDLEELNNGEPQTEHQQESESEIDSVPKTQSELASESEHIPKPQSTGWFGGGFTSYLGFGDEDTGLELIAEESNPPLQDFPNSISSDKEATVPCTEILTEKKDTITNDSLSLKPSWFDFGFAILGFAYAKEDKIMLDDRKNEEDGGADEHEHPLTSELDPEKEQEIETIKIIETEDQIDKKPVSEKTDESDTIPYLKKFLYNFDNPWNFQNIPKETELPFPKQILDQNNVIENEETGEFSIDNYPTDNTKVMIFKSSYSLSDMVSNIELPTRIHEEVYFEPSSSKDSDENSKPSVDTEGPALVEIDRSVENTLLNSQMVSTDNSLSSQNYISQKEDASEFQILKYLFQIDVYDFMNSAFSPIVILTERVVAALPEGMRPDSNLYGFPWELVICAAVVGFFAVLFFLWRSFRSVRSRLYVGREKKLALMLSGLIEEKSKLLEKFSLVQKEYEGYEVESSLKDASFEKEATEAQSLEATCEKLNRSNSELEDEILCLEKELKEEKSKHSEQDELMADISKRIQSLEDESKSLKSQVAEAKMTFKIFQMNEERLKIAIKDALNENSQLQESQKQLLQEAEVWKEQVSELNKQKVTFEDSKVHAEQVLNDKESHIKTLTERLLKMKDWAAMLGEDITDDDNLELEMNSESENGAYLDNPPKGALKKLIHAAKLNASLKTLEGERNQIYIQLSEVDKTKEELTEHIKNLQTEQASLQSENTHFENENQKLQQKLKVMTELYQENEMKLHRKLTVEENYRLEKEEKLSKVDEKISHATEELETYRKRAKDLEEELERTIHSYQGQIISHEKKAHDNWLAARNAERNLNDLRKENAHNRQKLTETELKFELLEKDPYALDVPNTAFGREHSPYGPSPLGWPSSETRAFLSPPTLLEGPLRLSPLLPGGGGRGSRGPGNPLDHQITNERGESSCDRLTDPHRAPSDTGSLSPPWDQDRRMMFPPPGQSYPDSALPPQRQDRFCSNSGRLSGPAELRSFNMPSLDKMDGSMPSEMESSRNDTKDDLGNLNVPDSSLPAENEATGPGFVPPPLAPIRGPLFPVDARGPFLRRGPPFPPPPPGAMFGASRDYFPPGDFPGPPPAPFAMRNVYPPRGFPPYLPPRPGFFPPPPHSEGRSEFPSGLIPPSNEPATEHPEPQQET
inactive: [1] -0.036 | [2] 0.008 | [3] -0.059 | [4] -0.003 | [5] 0.03 | [6] -0.155 | [7] 0.035 | [8] 0.043 | [9] 0.077 | [10] 0.032 | [11] 0.009 | [12] -0.012 | [13] -0.002 | [14] -0.016 | [15] 0.015 | [16] 0.003 | [17] -0.062 | [18] 0.128 | [19] 0.003 | [20] 0.021

KSR1 (UniProt Q8IVT5)
Sequence of UniProt Q8IVT5 (Q8IVT5 whole entry, looked up): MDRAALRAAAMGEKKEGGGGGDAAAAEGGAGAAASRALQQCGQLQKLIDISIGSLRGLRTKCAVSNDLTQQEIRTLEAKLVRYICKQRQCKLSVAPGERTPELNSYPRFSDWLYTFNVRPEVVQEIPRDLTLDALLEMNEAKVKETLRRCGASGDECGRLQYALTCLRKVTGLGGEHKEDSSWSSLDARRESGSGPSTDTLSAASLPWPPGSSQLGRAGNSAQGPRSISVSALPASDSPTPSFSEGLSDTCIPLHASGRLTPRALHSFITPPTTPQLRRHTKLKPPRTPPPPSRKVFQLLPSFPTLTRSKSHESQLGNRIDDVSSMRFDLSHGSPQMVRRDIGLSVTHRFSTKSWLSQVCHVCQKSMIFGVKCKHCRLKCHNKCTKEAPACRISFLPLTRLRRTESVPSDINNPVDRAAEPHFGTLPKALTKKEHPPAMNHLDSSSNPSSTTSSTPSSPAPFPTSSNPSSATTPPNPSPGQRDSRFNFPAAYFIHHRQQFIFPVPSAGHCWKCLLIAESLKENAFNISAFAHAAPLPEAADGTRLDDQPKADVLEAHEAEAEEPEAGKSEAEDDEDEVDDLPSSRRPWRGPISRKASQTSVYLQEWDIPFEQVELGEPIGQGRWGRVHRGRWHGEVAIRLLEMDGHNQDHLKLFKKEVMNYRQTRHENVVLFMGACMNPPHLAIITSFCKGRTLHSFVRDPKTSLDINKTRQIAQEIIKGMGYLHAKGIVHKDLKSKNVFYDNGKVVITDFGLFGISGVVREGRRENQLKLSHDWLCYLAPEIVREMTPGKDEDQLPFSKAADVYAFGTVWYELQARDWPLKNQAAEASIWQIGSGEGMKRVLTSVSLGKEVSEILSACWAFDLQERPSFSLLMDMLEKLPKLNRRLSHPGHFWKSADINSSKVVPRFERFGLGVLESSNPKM
active: [3] -0.807
inactive: [1] -0.07 | [2] -0.084 | [4] 0.065 | [5] -0.231 | [6] -0.085 | [7] 0.085 | [8] 0.035 | [9] 0.011 | [10] 0.044 | [11] 0.231 | [12] -0.007 | [13] 0.112 | [14] -0.028 | [15] 0.001 | [16] 0.046 | [17] 0.218 | [18] -0.132 | [19] 0.106 | [20] 0.013

MGST1 (UniProt P10620)
Sequence of UniProt P10620 (P10620 whole entry, looked up): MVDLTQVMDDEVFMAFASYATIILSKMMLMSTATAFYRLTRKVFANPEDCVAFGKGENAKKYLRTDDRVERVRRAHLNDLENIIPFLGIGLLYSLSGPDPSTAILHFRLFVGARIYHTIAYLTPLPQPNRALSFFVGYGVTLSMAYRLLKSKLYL
inactive: [1] 0.002 | [2] 0.033 | [3] 0.064 | [4] -0.01 | [5] -0.001 | [6] -0.004 | [7] 0.011 | [8] -0.074 | [9] 0.032 | [10] 0.054 | [11] 0.062 | [12] 0.044 | [13] -0.017 | [14] 0.017 | [15] -0.07 | [16] 0.067 | [17] -0.007 | [18] -0.093 | [19] -0.027 | [20] -0.035

LUC7L2 (UniProt Q9Y383)
Sequence of UniProt Q9Y383 (Q9Y383 whole entry, looked up): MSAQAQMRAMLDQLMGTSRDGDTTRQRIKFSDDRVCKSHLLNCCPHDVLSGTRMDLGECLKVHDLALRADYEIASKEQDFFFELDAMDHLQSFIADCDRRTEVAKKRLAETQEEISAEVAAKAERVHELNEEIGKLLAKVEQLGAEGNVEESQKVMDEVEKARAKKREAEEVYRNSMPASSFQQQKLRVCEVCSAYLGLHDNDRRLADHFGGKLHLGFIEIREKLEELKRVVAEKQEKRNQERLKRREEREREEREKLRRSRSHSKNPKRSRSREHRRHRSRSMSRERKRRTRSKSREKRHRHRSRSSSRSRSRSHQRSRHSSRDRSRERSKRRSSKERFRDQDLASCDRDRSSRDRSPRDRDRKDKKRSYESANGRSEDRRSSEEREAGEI
inactive: [1] -0.207 | [2] -0.026 | [4] 0.111 | [5] 0.031 | [6] -0.134 | [7] -0.04 | [8] -0.048 | [9] 0.009 | [10] -0.037 | [11] 0.016 | [12] -0.011 | [13] 0.006 | [14] 0.089 | [15] -0.036 | [16] 0.012 | [17] 0.047 | [18] 0.015 | [19] -0.01 | [20] 0
active: [3] -0.646

MAST4 (UniProt O15021)
active: [4] -0.479
inactive: [1] -0.025 | [2] -0.138 | [3] -0.089 | [5] -0.091 | [6] -0.085 | [7] 0.002 | [8] -0.057 | [9] -0.027 | [10] 0.268 | [11] 0.003 | [12] -0.246 | [13] 0.061 | [14] 0.044 | [15] -0.08 | [16] 0.021 | [17] 0.055 | [18] 0.072 | [19] -0.024 | [20] 0.028

JMJD6 isoform 3 (UniProt Q6NYC1)
inactive: [1] -0.02 | [2] -0.011 | [3] -0.049 | [4] -0.065 | [5] 0.019 | [6] -0.041 | [7] 0.004 | [8] -0.016 | [9] 0.013 | [10] 0.102 | [11] 0.055 | [12] -0.085 | [13] 0.092 | [14] 0.024 | [15] -0.147 | [16] 0.002 | [17] 0.049 | [18] 0.071 | [19] -0.095 | [20] -0.007

MAPKAPK3 (UniProt Q16644)
Sequence of UniProt Q16644 (Q16644 whole entry, looked up): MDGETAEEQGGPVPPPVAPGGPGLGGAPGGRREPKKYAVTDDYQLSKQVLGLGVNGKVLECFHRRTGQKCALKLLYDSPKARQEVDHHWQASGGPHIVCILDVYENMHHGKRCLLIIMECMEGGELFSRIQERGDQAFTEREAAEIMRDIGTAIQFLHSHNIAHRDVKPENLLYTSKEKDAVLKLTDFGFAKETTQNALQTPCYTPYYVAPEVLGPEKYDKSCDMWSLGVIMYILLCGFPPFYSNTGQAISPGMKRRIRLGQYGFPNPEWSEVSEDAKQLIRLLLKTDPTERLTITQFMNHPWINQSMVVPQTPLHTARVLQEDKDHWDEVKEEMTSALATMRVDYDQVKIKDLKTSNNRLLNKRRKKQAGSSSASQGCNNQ
active: [3] 0.332 | [4] 0.413
inactive: [1] 0.031 | [2] 0.006 | [5] -0.103 | [6] -0.121 | [7] -0.151 | [8] -0.039 | [9] -0.008 | [10] 0.045 | [11] 0.24 | [12] 0.097 | [13] -0.025 | [14] 0.069 | [15] -0.134 | [16] 0.033 | [17] 0.063 | [18] -0.012 | [19] 0.015 | [20] 0.039
